According to PubChem BioAssay AID2116 (The Scripps Research Institute Molecular Screening Center, 2009):
The source made the active and inactive calls. The rule behind the calls is not given here.

target: Mucolipin-2 (Homo sapiens) (UniProt Q8IZK6); assay: activators of mucolipin-3 and mucolipin-2 – cell-based, patch clamp, Fura-2 profiling panel (AID 2116); conditions: HEK293 cells, TRPML2 Fura-2 Imaging; at 10 µM; stronger effect = higher value

| SMILES | activation |
| --- | --- |
| O=S(=O)(Nc1ccccc1N1CCCCC1)c1ccc(Cl)s1 | < 1% (inactive) |
| O=S(=O)(Nc1ccccc1N1CCOCC1)c1ccc(Cl)s1 | 7.14% (inactive) |
| O=S(=O)(NC1CCCCC1N1CCOCC1)c1ccc(Cl)cc1 (stereo not given) | 54.5% (active) |
| Cc1ccc(S(=O)(=O)Nc2ccccc2-c2ccccc2)cc1 | < 1% (inactive) |
| Cc1ccc(N2CCN(S(=O)(=O)N3CCCCC3)CC2)c(C)c1 | 23.5% (active) |
